According to PubChem BioAssay (EPA / NIEHS):
The source made the active and inactive calls. Rule for the calls: active = hit-call score of the fitted dose curve at least 0.9, where 1 is the maximum; inactive = score below 0.9.

Legend:
Details in all cases: mRNA level, 48 h; actives raise or lower the signal
[1] = read-out: flavin-containing dimethylaniline monooxygenases 3 (FMO3), FMO3 (gene 2328); test: LTEA_HepaRG_FMO3: Life Technologies and Expression Analysis (LTEA) Assay for flavin-containing dimethylaniline monooxygenases 3 (FMO3) using HepaRG (AID 2283453)
In short: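 Eight-point concentration-response in serum-free HepaRG cultures (top 100 uM, 0.5% DMSO, 48 h). Read-out: FMO3 mRNA level normalized to three endogenous control genes, fitted bidirectionally versus vehicle.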

[2] = read-out: Cytochrome P450 (CYP1A1), CYP1A1 (gene 1543); test: LTEA_HepaRG_CYP1A1: Life Technologies and Expression Analysis (LTEA) Assay for Cytochrome P450 (CYP1A1) using HepaRG (AID 2283454)
In short: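 Differentiated human HepaRG cells, after 48 h plating, exposed in duplicate for 48 h in serum-free induction medium to 8 half-log concentrations up to 100 uM in 0.5% DMSO. CYP1A1 mRNA by qRT-PCR, normalized to ACTB/GAPDH/POLR2A; bidirectional fit versus DMSO.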

[3] = read-out: CFLAR gene, CFLAR (gene 8837); test: LTEA_HepaRG_CFLAR: Life Technologies and Expression Analysis (LTEA) Assay for CFLAR gene using HepaRG (AID 2283455)
In short: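 Transcript level by qRT-PCR (normalized to ACTB, GAPDH and POLR2A) after 48 h chemical exposure of HepaRG cells, top concentration 100 uM with half-log steps, 0.5% DMSO vehicle, duplicates; fitted bidirectionally against DMSO baseline.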

[4] = read-out: Forkhead box O1 (FOXO1), FOXO1 (gene 2308); test: LTEA_HepaRG_FOXO1: Life Technologies and Expression Analysis (LTEA) Assay for Forkhead box O1 (FOXO1) using HepaRG (AID 2283456)
In short: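 FOXO1 transcript quantified by qRT-PCR after 48 h chemical exposure (top 100 uM, half-log steps, 0.5% DMSO) of HepaRG cells, housekeeping-normalized (ACTB/GAPDH/POLR2A). Changes fitted in both directions relative to vehicle.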

[5] = read-out: growth arrest and DNA damage 45 (GADD45A), GADD45A (gene 1647); test: LTEA_HepaRG_GADD45A: Life Technologies and Expression Analysis (LTEA) Assay for growth arrest and DNA damage 45 (GADD45A) using HepaRG (AID 2283458)
In short: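 HepaRG, 48 h exposure, 8 conc. (top 100 uM, half-log steps), 0.5% DMSO vehicle, duplicates. Read-out: qRT-PCR mRNA level, housekeeping-normalized (ACTB/GAPDH/POLR2A). Curves fit bidirectionally vs DMSO baseline.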

[6] = read-out: Forkhead box O3 (FOXO3), FOXO3 (gene 2309); test: LTEA_HepaRG_FOXO3: Life Technologies and Expression Analysis (LTEA) Assay for Forkhead box O3 (FOXO3) using HepaRG (AID 2283459)
In short: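 FOXO3 transcript measured by qRT-PCR (normalized to ACTB, GAPDH, POLR2A) after 48 h exposure of HepaRG cells in serum-free induction medium. Duplicates, eight half-log concentrations up to 100 uM, 0.5% DMSO; gain or loss fitted against DMSO.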

[7] = read-out: ABC Transporter (ABCB1), ABCB1 (gene 5243); test: LTEA_HepaRG_ABCB1: Life Technologies and Expression Analysis (LTEA) Assay for ABC Transporter (ABCB1) using HepaRG (AID 2283460)
In short: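 ABCB1 transcript level measured by TaqMan qRT-PCR against three housekeeping genes after 48 h chemical exposure of differentiated HepaRG cells. Top concentration 100 uM, half-log steps, eight points, 0.5% DMSO vehicle; bidirectional fit relative to DMSO.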

[8] = read-out: growth arrest and DNA damage 45 (GADD45B), GADD45B (gene 4616); test: LTEA_HepaRG_GADD45B: Life Technologies and Expression Analysis (LTEA) Assay for growth arrest and DNA damage 45 (GADD45B) using HepaRG (AID 2283461)
In short: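 Differentiated human HepaRG cells in serum-free induction medium exposed 48 h in duplicate to eight concentrations, top 100 uM, half-log steps, 0.5% DMSO. GADD45B mRNA by TaqMan qRT-PCR, normalized to ACTB, GAPDH, POLR2A; bidirectional fit versus DMSO.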

[9] = read-out: ABC Transporter (ABCC3), ABCC3 (gene 8714); test: LTEA_HepaRG_ABCC3: Life Technologies and Expression Analysis (LTEA) Assay for ABC Transporter (ABCC3) using HepaRG (AID 2283462)
In short: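 Differentiated human HepaRG cells exposed 48 h in serum-free induction medium, 0.5% DMSO vehicle, 8-point half-log series to 100 uM in duplicate. ABCC3 mRNA by qRT-PCR, normalised to ACTB, GAPDH, POLR2A; bidirectional fit vs DMSO.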

Measured: AC50

CCOP(=S)(Oc1cnc(C(C)(C)C)nc1)OC(C)C (configuration not stated)
active: [1] 4.99 µM | [2] 35 µM | [7] 19.4 µM
inactive: [3] | [4] | [5] | [6] | [8] | [9]

CCCCSP(=O)(SCCCC)SCCCC
inactive: [1] | [3] | [4] | [5] | [6] | [8] | [9]
active: [2] 27.6 µM | [7] 50 µM

COP(=O)(OC)OC(Br)C(Cl)(Cl)Br (configuration not stated)
active: [2] 50 µM
inactive: [4] | [6] | [7] | [8] | [9]

CCCSP(=O)(OCC)Oc1ccc(Br)cc1Cl (configuration not stated)
active: [2] 29.4 µM
inactive: [3] | [4] | [5] | [6] | [7] | [8] | [9]

Nc1c(Cl)cc([N+](=O)[O-])cc1Cl
active: [2] 7.36 µM | [3] 17.7 µM | [5] 78.9 µM | [6] 7.33 µM | [7] 31.1 µM | [8] 11.9 µM
inactive: [4] | [9]

C[Si](Cn1cncn1)(c1ccc(F)cc1)c1ccc(F)cc1
active: [2] 5.08 µM | [3] 50 µM | [4] 74.6 µM
inactive: [5] | [6] | [7] | [8] | [9]

CC(=NC#N)N(C)Cc1ccc(Cl)nc1
active: [2] 50 µM
inactive: [3] | [4] | [5] | [6] | [7] | [8] | [9]

CC1(C(=O)Nc2ccc(O)c(Cl)c2Cl)CCCCC1
inactive: [3] | [4] | [5] | [6] | [7] | [8] | [9]
active: [2] 67.2 µM

CCCCN(CC)c1c([N+](=O)[O-])cc(C(F)(F)F)cc1[N+](=O)[O-]
inactive: [3] | [4] | [5] | [6] | [7] | [8] | [9]
active: [2] 35.4 µM

C=C(C)[C@H]1Cc2c(ccc3c2O[C@@H]2COc4cc(OC)c(OC)cc4[C@@H]2C3=O)O1
active: [2] 2.44 µM | [4] 11.7 µM | [5] 6.57 µM | [7] 18.6 µM | [8] 16.5 µM
inactive: [3] | [6] | [9]

CCCOc1nn(C(=O)NS(=O)(=O)c2ccccc2C(=O)OC)c(=O)n1C
inactive: [2] | [3] | [4] | [5] | [6] | [7] | [8] | [9]

CCc1cccc(C)c1N(C(=O)CCl)C(C)COC (configuration not stated)
active: [2] 62.6 µM
inactive: [3] | [4] | [5] | [6] | [7] | [8] | [9]

CCOP(=S)(OCC)Oc1ccc([N+](=O)[O-])cc1
active: [2] 15.4 µM
inactive: [3] | [4] | [5] | [6] | [7] | [8] | [9]

COc1cc(OC)nc(Sc2cccc(Cl)c2C(=O)O)n1
inactive: [2] | [3] | [4] | [5] | [6] | [7] | [8] | [9]

Cc1nn(-c2cc(NS(C)(=O)=O)c(Cl)cc2Cl)c(=O)n1C(F)F
inactive: [3] | [4] | [5] | [6] | [8] | [9]
active: [2] 50 µM | [7] 8.21 µM

N#CSCSC#N
active: [2] 50 µM | [3] 75.2 µM | [4] 80.6 µM | [6] 84.9 µM | [8] 50 µM
inactive: [5] | [7] | [9]

CCOP(=S)(OCC)OC(Cl)C(Cl)(Cl)Cl (configuration not stated)
inactive: [3] | [4] | [5] | [6] | [7] | [8] | [9]
active: [2] 74.3 µM

CCC(=NOC/C=C/Cl)C1=C(O)CC(C2CCOCC2)CC1=O (configuration not stated)
active: [2] 50 µM
inactive: [3] | [4] | [5] | [6] | [7] | [8] | [9]

Cc1ccn2nc(S(=O)(=O)Nc3c(F)cccc3F)nc2n1
inactive: [2] | [3] | [4] | [5] | [6] | [7] | [8] | [9]
